Cruzain inh noDet: blocks cruzain activity in detergent-free assay | purified cruzain, Z-FR-AMC fluorescence, no detergent | Potency, µM, hits mostly inhibitors | 2.3% of 200,000 active; further: nearly all actives have a fitted effect of over 40% in size
Target sequence (P25779 123-467 limits assumed): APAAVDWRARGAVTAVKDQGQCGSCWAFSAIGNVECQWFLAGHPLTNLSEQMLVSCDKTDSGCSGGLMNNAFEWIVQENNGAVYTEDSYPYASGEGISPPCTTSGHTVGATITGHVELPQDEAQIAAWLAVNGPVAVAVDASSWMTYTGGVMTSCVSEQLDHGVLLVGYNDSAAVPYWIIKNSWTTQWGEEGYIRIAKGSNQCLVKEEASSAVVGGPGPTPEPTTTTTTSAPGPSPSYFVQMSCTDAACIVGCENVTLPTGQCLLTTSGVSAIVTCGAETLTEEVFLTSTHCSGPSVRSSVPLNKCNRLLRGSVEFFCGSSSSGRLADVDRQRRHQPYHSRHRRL
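Purified cruzain at 1.5 nM, pre-incubated 15 min with compound at room temperature in 100 mM sodium acetate pH 5.5, 5 mM DTT, 0.00005% Triton X-100. Reaction started with 2 uM Z-FR-AMC; AMC fluorescence increase over 60 s gives rate.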
Cruzain Triton: blocks cruzain activity in presence of Triton detergent; P25779; purified cruzain, Z-FR-AMC fluorescence, 0.01% Triton; Potency, µM, most hits filed as inhibitors; 0.43% of 200,000 active; AID 1478; further: nearly all actives have a fitted effect of over 40% in size
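Detergent-containing run (0.01% Triton X-100) in acetate buffer pH 5.5 with 5 mM DTT: enzyme at 1.5 nM final, 15 min compound preincubation at room temperature, then 2 uM Z-FR-AMC substrate. Activity taken as 60 s fluorescence increase at 360/450 nm.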
Large screens that a line does not name were inactive. Hits are enriched below; roughly 2.5% of the tested compounds scored in any of these assays. The call rests on the fitted dose curve; in most records, active means well fitted curve in the direction sought with a large enough effect; inconclusive means small, poorly fitted or top-dose-only effect, or another doubt; inactive means no such curve, though single readings can be large; an effect the other way counts as inactive or inconclusive.

O=C(O)[C@H]1CCCC[C@@H]1c1c2ccc(=O)c(O)c-2oc2c(O)c(O)ccc12	none
CC(C)(C)c1ccc(C(=O)NC(=S)Nc2sc3c(c2C#N)CCC3)cc1	Cruzain inh noDet 10µM
COc1cccc(/C=C(\C#N)c2nc3ccc(C)cc3[nH]2)c1	Cruzain inh noDet inconclusive
Cc1cc(-c2ccc(N=Nc3cc(S(=O)(=O)O)c4ccccc4c3N)c(C)c2)ccc1N=Nc1cc(S(=O)(=O)O)c2ccccc2c1N	Cruzain inh noDet inconclusive, Cruzain Triton 7.94µM
O=C(O)[C@@H](c1ccccc1)N1Cc2ccccc2C1=O	Cruzain inh noDet 16µM
COc1ccc2nccc(SCC(=O)O)c2c1	none
Cc1cc(=O)oc2cc(NC(=O)c3cc4ccccc4o3)ccc12	Cruzain inh noDet 10µM
O=C(Nc1ccc(C(F)(F)F)cc1)C1CCCN(c2cnccn2)C1 (stereo unspecified)	none
COc1ccc(N=Cc2c(O)n(-c3cccc(C)n3)c(=O)c3ccccc23)cc1	Cruzain inh noDet inconclusive
O=C(Nc1ccc2oc(=O)ccc2c1)c1cc2ccccc2o1	none
CCOc1ccccc1CNC(=O)c1ccc2c(c1)nc1n2CCCCC1	none
CC(C)c1ccc(CNc2nc(-c3ccco3)nn2S(=O)(=O)c2ccc3ccccc3c2)cc1	Cruzain inh noDet 10µM
CCC1CN(C(=O)N2CCC(C(=O)NCCc3ccc(OC)cc3OC)CC2)c2cc(C)ccc2O1 (stereo unspecified)	none
O=C(/C=C/c1ccc(F)cc1)Nc1nc2ccccc2[nH]1	Cruzain inh noDet 10µM
Cc1cc(NC(=O)COC(=O)C(Cc2ccccc2)NC(=O)c2ccco2)no1 (stereo unspecified)	Cruzain inh noDet 25µM, Cruzain Triton 28µM
COc1ccc(-c2cc(-c3ccc(C)cc3)nc(SCc3nnc(-c4ccccc4)o3)c2C#N)cc1OC	Cruzain inh noDet 10µM
COc1cccc(NC(=O)C2CCCN(c3nnc(-n4c(C)ccc4C)s3)C2)c1 (stereo unspecified)	none
O=C(Nc1ccc2c(c1)OCO2)C1Cc2ccccc2CN1S(=O)(=O)c1cccs1 (stereo unspecified)	Cruzain inh noDet 25.1µM
COc1cccc(CN2CC(O)=C(c3nc(-c4ccc(Cl)cc4)cs3)C2=N)c1	Cruzain inh noDet 12.6µM
CCOC(=O)c1sc(NC(=O)C(CC)OC(=O)C(CC(C)C)NC(=O)c2ccccc2)nc1C (stereo unspecified)	Cruzain Triton 10µM
O=c1cc(-c2ccccc2)c2ccc(O)c(CN3CCCCC3)c2o1	Cruzain inh noDet inconclusive
Cc1ccc(S(=O)(=O)NNC(=O)c2cc3cc4ccccc4nc3s2)cc1	none
O=C(CCN1CCCCC1)c1ccccc1	none
COc1ccc(OC)c(N=c2ssnc2Cl)c1	Cruzain inh noDet inconclusive
CCN(CCCNC(=O)c1cc2cc3ccc(OC)cc3nc2s1)c1cccc(C)c1	Cruzain inh noDet inconclusive
O=S(=O)(Nc1nc2ccccc2nc1Nc1ccc(N2CCOCC2)cc1)c1cc(Cl)ccc1Cl	Cruzain inh noDet 20µM
COc1ccc(NC(=O)C2CCN(S(=O)(=O)c3ccc4[nH]c5c(c4c3)CCCCC5)CC2)cc1	none
Cc1cccc(CSc2ccc3nnc(-c4cccs4)n3n2)c1	Cruzain inh noDet 32µM
COc1ccc(-c2nc3sc(CCNC(=O)C(=O)Nc4ccc(C)c(C)c4)c(C)n3n2)cc1	none
O=C(CNC(=O)c1ccccc1Cl)OCc1cc(=O)n2ccsc2n1	Cruzain inh noDet 13µM, Cruzain Triton 25µM
CC1CCN(C(c2ccccc2)c2sc3nc(-c4ccco4)nn3c2O)CC1 (stereo unspecified)	none
COc1ccc(/C=N/NC(=O)c2ccc(Cn3cc([N+](=O)[O-])cn3)o2)cc1O	none
Cc1cccc(NCCC(=O)c2ccc(Br)cc2)c1	none
O=C(CSCc1nc2ccccc2[nH]1)Nc1ccc2ccccc2c1	Cruzain inh noDet inconclusive
COc1ccc(Cl)cc1NC(=O)CSc1cn(CC(=O)N2CCCCCC2)c2ccccc12	Cruzain inh noDet inconclusive
COc1ccc(-n2c(=O)c3c4c(sc3n(CC(=O)N3CCCCC3C)c2=O)CCC4)c(OC)c1 (stereo unspecified)	none
O=C(COc1ccccc1)Nc1nc2ccccc2[nH]1	none
Cc1nc(C(=O)Nc2cccc(Cl)c2Cl)nn1-c1cc(OC(C)C)c(Cl)cc1Cl	Cruzain inh noDet inconclusive
Cc1nc(-n2nc(C)c(CCC(C)C)c2C)sc1C(=O)Nc1ccc(Cl)cc1	none
O=C(c1cc2sccc2n1Cc1ccccc1)N1CCc2ccccc21	Cruzain inh noDet inconclusive
CCC(=O)Nc1ccc(NC(=S)NC(=O)c2cc3ccccc3o2)cc1	none
Cc1coc2c(C)c3oc(=O)c(CCC(=O)N4CCCCC4)c(C)c3cc12	none
COc1ccc(NC(=O)c2cc3c(s2)-c2c(C)cccc2OC3)c(OC)c1	Cruzain inh noDet inconclusive
Cc1ccn2cc(CCNS(=O)(=O)c3ccc(F)c(C(F)(F)F)c3)nc2c1	Cruzain inh noDet 25.1µM
CCOc1ccc(S(=O)(=O)Nc2ccc3c(c2)c2c(n3S(=O)(=O)c3ccc(OCC)cc3)CCCC2=O)cc1	Cruzain inh noDet 7.9µM
Cc1ccc(NC(=O)c2ccc(OC(=O)COc3ccc(Cl)c(C)c3)cc2)cc1	Cruzain inh noDet 15.8µM
CCCN(CCC)S(=O)(=O)c1ccc(C(=O)NNc2nc(-c3ccccc3)c3cc(Br)ccc3n2)cc1	Cruzain inh noDet 10µM
O=c1oc2cc(OCc3ccc([N+](=O)[O-])cc3)ccc2c2c1CCCC2	Cruzain inh noDet 13µM
Cc1cc(C)c(NC(=O)CSc2nc(=O)[nH]c3c2CCCC3)c(C)c1	none
Cc1ccc(-c2cc(C(=O)OCC(=O)Nc3cc(C)on3)c3ccccc3n2)c(C)c1	none
O=C(CSc1ccc2ccccc2c1)Nc1nc2ccccc2[nH]1	Cruzain inh noDet 15.8µM
Cc1ccc(SCN2CCCCC2)cc1 (tested in a mixture with another compound)	none
CCc1nc(NCC(C)C)c(C#N)c2c1COC(C)(C)C2	none
CCOC(=O)c1ccccc1NC(=O)c1cc2c(s1)-c1c(C)cccc1OC2	none
Cc1cc2oc(=O)cc(-c3ccccc3)c2c(C)c1-c1ccc(C(F)(F)F)cc1	Cruzain inh noDet inconclusive
Cn1nnc2c(NCc3ccc(Cl)cc3)ncnc21	none
Cc1cc2ccc(=O)oc2cc1OC[C@@H](O)C(C)(C)O	Cruzain inh noDet 40µM
O=C(NC(C(=O)N/N=C/c1ccccc1)c1n[nH]c(=O)c2ccccc12)c1ccccc1 (stereo unspecified)	none
COc1cc(/C=C(\C#N)c2nc3ccccc3[nH]2)cc(Br)c1OCc1ccccc1	Cruzain inh noDet inconclusive
N#CCCCS(=O)(=O)c1nnnn1-c1ccc(F)cc1Br	none
Cc1nn(C(=O)c2cccc(F)c2)c(C)c1S(=O)(=O)N1CCCCCC1	none
Cc1cc2oc(=O)c(CC(=O)NCCc3ccccc3F)c(C)c2c2occ(C(C)(C)C)c12	none
O=C(NNC(=O)c1ccccc1Br)c1cccc(Cl)c1	none
COc1ccc(/C=N/NC(=O)Cn2nc(C)c([N+](=O)[O-])c2C)cc1	none
O=C(CCc1nc2ccccc2c(=O)[nH]1)OCC(=O)c1ccc(C2CCCCC2)cc1	Cruzain inh noDet 15.8µM
O=C(N/N=C/c1cccc(OC2CSC2)c1)c1ccccc1O	Cruzain inh noDet 10µM
NC(N)=NS(=O)(=O)c1ccc(NC(=S)NC(=O)c2sc3ccccc3c2Cl)cc1	Cruzain inh noDet 10µM
CCOC(=O)c1cc(-c2ccc(OC)cc2)n(CCC(=O)NC2CCC(C)CC2)c1C (stereo unspecified)	Cruzain inh noDet inconclusive
CN(C)c1ccc(Sc2nnc(NC(=O)Nc3ccc(Cl)cc3Cl)s2)cc1	Cruzain inh noDet 10µM

High-throughput results (PubChem BioAssay)
